Records with an inconclusive call do not appear. The source made the active and inactive calls. Calls come from the whole dose curve; as a rule, active = well fitted inhibition curve with a large enough effect; inconclusive = small, poorly fitted or top-dose-only effect; inactive = flat fitted curve, though single readings scatter.
What was measured:
Assay in all cases: qHTS profiling for inhibitors of Plasmodium falciparum proliferation (AID 504749); note: nearly all actives have a fitted effect of over 60% in size
Settings in all cases: P. falciparum in erythrocytes, SYBR Green DNA, 72 h; series mostly up to 28.7 µM
[1] = test system: 3D7
Summary of the method: (§1)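 In a 72 h erythrocytic culture (37 C, humidified, 5% CO2) at 2.5% hematocrit and 0.3% starting parasitemia, compounds were tested; SYBR Green I in detergent lysis buffer stained parasite DNA overnight.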

[2] = test system: 7G8
Summary of the method: as §1

[3] = test system: AA1029
Summary of the method: as §1

[4] = test system: AS120
Summary of the method: as §1

[5] = test system: ATS189
Summary of the method: as §1

[6] = test system: ATS95
Summary of the method: as §1

[7] = test system: C2A
Summary of the method: as §1

[8] = test system: CP185
Summary of the method: as §1

[9] = test system: CP191
Summary of the method: as §1

[10] = test system: CP192
Summary of the method: as §1

[11] = test system: CP194
Summary of the method: as §1

[12] = test system: CP201
Summary of the method: as §1

[13] = test system: CP203
Summary of the method: as §1

[14] = test system: CP211
Summary of the method: as §1

[15] = test system: CP215
Summary of the method: as §1

[16] = test system: CP217
Summary of the method: as §1

[17] = test system: CP237
Summary of the method: as §1

[18] = test system: CP238
Summary of the method: as §1

[19] = test system: CP247
Summary of the method: as §1

[20] = test system: CP250
Summary of the method: as §1

Measured: Potency
Potency is the fitted concentration of half-maximal effect.

Cc1cn[nH]c1
inactive: [1] | [2] | [3] | [4] | [5] | [6] | [7] | [8] | [9] | [10] | [11] | [12] | [13] | [14] | [15] | [16] | [17] | [18] | [19] | [20]

CC(C)NCC(O)COc1ccc(COCCOC(C)C)cc1 (stereo not given)
inactive: [1] | [2] | [3] | [4] | [5] | [6] | [7] | [8] | [9] | [10] | [11] | [12] | [13] | [14] | [15] | [16] | [17] | [18] | [19] | [20]

CNC[C@H](O)c1cccc(O)c1
inactive: [1] | [2] | [3] | [4] | [5] | [6] | [7] | [8] | [9] | [10] | [11] | [12] | [13] | [14] | [16] | [17] | [18] | [19] | [20]

CCCCNc1cc(C(=O)O)cc(S(N)(=O)=O)c1Oc1ccccc1
inactive: [1] | [2] | [3] | [4] | [5] | [6] | [7] | [8] | [9] | [10] | [11] | [12] | [13] | [14] | [16] | [17] | [18] | [19] | [20]

Cc1ccccc1C(OCCN(C)C)c1ccccc1 (stereo not given)
active: [6] 8.91 µM | [13] 13.5 µM
inactive: [1] | [9] | [10] | [20]

OC(CN1CCC(Cc2ccc(F)cc2)CC1)c1ccc(Cl)cc1 (stereo not given)
active: [1] 5.01 µM | [2] 0.316 µM | [3] 1.41 µM | [4] 1.26 µM | [5] 1.41 µM | [6] 1.58 µM | [17] 2.51 µM
inactive: [7] | [9] | [12] | [14]

Cc1cc2c(C(C)C)c(O)c(O)c(C=O)c2c(O)c1-c1c(C)cc2c(C(C)C)c(O)c(O)c(C=O)c2c1O
active: [2] 8.91 µM | [4] 8.91 µM | [17] 10 µM | [19] 11.2 µM

CCOC(=O)C1=C[C@@]2(CC)CCCN3CCc4c(n1c1ccccc41)[C@H]32
active: [10] 13.5 µM | [11] 13.5 µM | [13] 15.1 µM | [14] 13.5 µM | [15] 10.7 µM

Cn1cnc([N+](=O)[O-])c1Sc1ncnc2nc[nH]c12
inactive: [1] | [3] | [4] | [6] | [10] | [12] | [13] | [14] | [15] | [17]
active: [19] 6.31 µM

Cc1c(C)c2c(c(C)c1O)CCC(C)(COc1ccc(CC3SC(=O)NC3=O)cc1)O2 (stereo not given)
inactive: [1] | [6] | [7] | [8] | [10] | [12] | [18] | [20]
active: [2] 10 µM

CCCc1nc2c(C)cc(-c3nc4ccccc4n3C)cc2n1Cc1ccc(-c2ccccc2C(=O)O)cc1
active: [1] 8.91 µM | [2] 0.316 µM | [4] 1.41 µM | [5] 0.794 µM | [6] 3.98 µM | [17] 4.47 µM
inactive: [8] | [12] | [13] | [20]

CCOC(=O)N1CCC(=C2c3ccc(Cl)cc3CCc3cccnc32)CC1
active: [2] 2.24 µM | [4] 1.78 µM | [16] 3.98 µM | [17] 8.91 µM | [20] 3.55 µM
inactive: [5] | [7] | [18]

NC(N)=NC(=O)c1nc(Cl)c(N)nc1N
inactive: [8] | [10] | [11] | [12] | [14]
active: [2] 2 µM | [9] 8.91 µM | [13] 19 µM | [17] 8.91 µM

Clc1cccc(Cl)c1NC1=NCCN1
inactive: [1] | [3] | [4] | [5] | [6] | [7] | [8] | [9] | [10] | [11] | [12] | [13] | [14] | [15] | [16] | [17] | [18] | [19] | [20]

Clc1ccc(Nc2nnc(Cc3ccncc3)c3ccccc23)cc1
active: [2] 10 µM
inactive: [1] | [5] | [6] | [7] | [8] | [10] | [11] | [12] | [13] | [14] | [15] | [18] | [20]

O=C1CCc2cc(OCCCCc3nnnn3C3CCCCC3)ccc2N1
inactive: [1] | [2] | [6] | [9] | [10] | [11] | [12] | [13] | [14] | [15] | [17]
active: [18] 3.16 µM

CCOC(=O)C1=C[C@]2(CC)CCCN3CCc4c(n1c1ccccc41)[C@@H]32
active: [2] 5.01 µM | [3] 10 µM | [4] 8.91 µM | [6] 12.6 µM | [13] 16.9 µM | [16] 11.2 µM

Oc1ccc(C2CNCCc3c2cc(O)c(O)c3Cl)cc1 (stereo not given)
inactive: [1] | [3] | [4] | [5] | [6] | [7] | [8] | [9] | [10] | [11] | [12] | [13] | [14] | [15] | [16] | [17] | [18] | [19] | [20]

CN1CCN(CCCN2c3ccccc3Sc3ccc(C(F)(F)F)cc32)CC1
active: [2] 7.94 µM | [3] 3.16 µM | [4] 3.16 µM | [5] 3.98 µM | [6] 12.6 µM | [7] 7.94 µM | [9] 10 µM | [13] 15.1 µM | [17] 12.6 µM | [18] 3.16 µM | [20] 8.91 µM
inactive: [12]

C#Cc1cccc(Nc2ncnc3cc(OCCOC)c(OCCOC)cc23)c1
inactive: [8] | [10]
active: [1] 8.91 µM | [2] 11.2 µM | [3] 8.91 µM | [4] 11.2 µM | [17] 12.6 µM

CC(c1cc2ccccc2s1)N(O)C(N)=O (stereo not given)
inactive: [1] | [2] | [3] | [5] | [6] | [7] | [8] | [9] | [10] | [11] | [12] | [13] | [14] | [16] | [17] | [18] | [19] | [20]

C1COC(NC(C2CC2)C2CC2)=N1
inactive: [1] | [5] | [8] | [10] | [12] | [13] | [14]
active: [2] 12.6 µM | [4] 12.6 µM | [19] 11.2 µM

Nc1nc2ccc(OC(F)(F)F)cc2s1
inactive: [1] | [2] | [3] | [4] | [6] | [7] | [8] | [10] | [11] | [12] | [13] | [14] | [15] | [16] | [17] | [18] | [19] | [20]

COc1ccc2nc(S(=O)Cc3ncc(C)c(OC)c3C)[nH]c2c1 (stereo not given)
active: [2] 10 µM
inactive: [1] | [3] | [4] | [5] | [6] | [7] | [8] | [10] | [11] | [12] | [13] | [14] | [15] | [16] | [17] | [18] | [20]

NNCCc1ccccc1
inactive: [3] | [5] | [6] | [7] | [8] | [9] | [10] | [11] | [12] | [13] | [14] | [15] | [16] | [17] | [18] | [19]

NCCc1ccc(O)c(O)c1
inactive: [1] | [2] | [3] | [4] | [5] | [7] | [8] | [9] | [10] | [11] | [12] | [13] | [14] | [15] | [16] | [17] | [18] | [19] | [20]

O=c1n(CCCN2CCN(c3cccc(Cl)c3)CC2)nc2ccccn12
inactive: [1] | [2] | [3] | [4] | [5] | [7] | [8] | [9] | [10] | [11] | [12] | [13] | [14] | [16] | [17] | [18] | [19] | [20]

Cc1oncc1C(=O)Nc1ccc(C(F)(F)F)cc1
inactive: [1] | [3] | [4] | [5] | [6] | [7] | [8] | [10] | [11] | [12] | [13] | [14] | [16] | [17] | [18] | [19] | [20]
active: [2] 3.55 µM

Source: PubChem BioAssay (NCATS)
